# Test results: PubChem BioAssay (Tox21)
# Results filed as inconclusive are left out. A number with no mark means an inactive call. The call rests on the fitted dose curve; in most records, active means well fitted cell-killing curve with a large enough effect in the repeat runs; inconclusive means weak or mixed curves; inactive means no such curve, though single readings can be large or run the other way.
# Experiment: qHTS assay to identify small molecule agonists of the peroxisome proliferator-activated receptor delta (PPARd) signaling pathway - cell viability counter screen (AID 743211); further: nearly all actives have a fitted effect of over 55% in size
# Conditions: PPARd-bla HEK293H viability, CellTiter-Glo luminescence, 17 h; series mostly up to 62.6 µM; activity change, negative = cytotoxicity: at the top concentration
# From the text: U.S. Tox21 Program National Center for Advancing Translational Sciences [NCATS] NIH Chemical Genomics Center [NCGC] U.S. Environmental Protection Agency [EPA] National Institutes of Environmental Health Sciences [NIEHS] National Toxicology Program [NTP] U.S. Food and Drug Administration [FDA] Tox21 Assay Overview: The peroxisome proliferator-activated receptors (PPARs) are lipid-activated transcription factors of the nuclear receptor superfamily with three distinct subtypes namely PPAR alpha, PPAR delta (PPARd) and PPAR gamma. All these subtypes heterodimerizes with Retinoid X receptor (RXR) and have different physiological functions. […] To identify the compounds that activate PPAR-delta signaling, GeneBLAzer PPAR delta UAS-bla HEK293H cell line (Invitrogen, Carlsbad, CA, USA) containing a beta-lactamase reporter gene under the control of an Upstream Activator Sequence (UAS) was used to screen the Tox21 compound library. The cytotoxicity of the Tox21 compound library against the PPARd-bla cell line was tested in parallel by measuring the cell viability using CellTiter-Glo assay (Promega, Madison, WI) in the same wells.
# Tox21 Assay Protocol Summary: PPARd-bla cells were dispensed at 3000 cells/6uL/well in 1536-well black wall/clear bottom plates using a Multidrop Combi (Thermo Fisher Scientific, Waltham, MA) dispenser. After the assay plates were incubated at 37 C and 5% CO2 for 5 h, 23 nL of compounds dissolved in DMSO, positive controls or DMSO only was transferred to the assay plate by a Pintool station (Kalypsys, San Diego, CA). The assay plates were incubated at 37C for 17 h. After 1 uL of LiveBLAzerTM B/G FRET substrate was added using a Bioraptr Flying Reagent Dispenser (FRD) workstation (Beckman Coulter, Indianapolis, IN, USA), the plates were incubated at room temperature for 2 h, and fluorescence intensity was measured by an Envision plate reader (PerkinElmer, Shelton, CT). For cell viability readout that measures cytotoxicity, 3 ul/well of CellTiter-Glo reagent was added into the assay plates using a Bioraptr FRD. After 30 min incubation at room temperature, the luminescence intensity in the plates was measured using a ViewLux plate reader (PerkinElmer).
# On the % scale 0 is the no-effect control and ±100 the full control effect.
row,SMILES,"activity change, negative = cytotoxicity"
1,O=C(O)c1cccc(C(=O)O)c1C(=O)O,-3.4% [at 81.1 µM]
2,C=C[Si](OCC)(OCC)OCC,9.3%
3,Clc1nc2ccccc2nc1Cl,9.89% [at 81.1 µM]
4,Oc1ccc(Oc2ccccc2)cc1,-10.1%
5,C/C(=C(\CCO)SS/C(CCO)=C(\C)N(C=O)Cc1cnc(C)nc1N)N(C=O)Cc1cnc(C)nc1N,5.06%
6,CC(C)CCCCCOC(=O)CS,-11.4%
7,CCN(CC)CC(=O)OCC(=O)[C@@]1(O)CC[C@H]2[C@@H]3CCC4=CC(=O)CC[C@]4(C)[C@H]3[C@@H](O)C[C@@]21C,0.627%
8,CC(=O)Nc1cccc(N)c1,-5.29% [at 81.1 µM]
9,CC1(COc2ccc(CC3SC(=O)NC3=O)cc2)CCCCC1 (stereo not given),-9.88%
10,O=C(C1CCCCC1)N1CC(=O)N2CCCc3ccccc3C2C1 (stereo not given),4.61%
11,Clc1ccccc1-c1nc(-c2ccncc2)no1,-1.63%
12,Cc1ccc(Cl)c(OCC(O)CNC(C)(C)C)c1 (stereo not given),-16.6%
13,c1ccc(-c2ccc(-c3ccccc3)cc2)cc1,4.03% [at 29.1 µM]
14,O=C(c1ccc(Cl)cc1)c1ccc(Cl)cc1,-3.35%
15,Cc1nc(C)c(C)nc1C,4.52%
16,C=CC(=O)NC(C)(C)C,-1.36%
17,Cc1cc(SC2=C(O)C[C@@](CCc3ccc(N)cc3)(C(C)C)OC2=O)c(C(C)(C)C)cc1CO,2.2%
18,O=S(=O)(O)c1cc(Cl)c(Cl)cc1Cl,0.388%
19,O=Cc1ccc([N+](=O)[O-])cc1,2.64% [at 81.1 µM]
20,CCC[Si](OC)(OC)OC,0.362%

row,SMILES,"activity change, negative = cytotoxicity"
1,O=C(Cl)c1cc(Cl)cc(Cl)c1,0.383% [at 81.1 µM]
2,O=C1OC(=O)C2CC=CCC12 (stereo not given),7.51% [at 81.1 µM]
3,OCCOc1cccc(OCCO)c1,-1.93%
4,C=CC(O)CCCCC (stereo not given),-1.96%
5,SCCOCCOCCS,3.34%
6,O=c1[nH]nc(-c2ccc([N+](=O)[O-])o2)o1,-4.62%
7,Cc1ccc2c(Cl)cc(Cl)c(O)c2n1,2.02%
8,COc1ccc(/C=C/c2cc(OC)cc(=O)o2)cc1,-6.24%
9,Cc1ccc(NC=O)c(C)c1,7.77%
10,CCOC(C)OCC,6.15%
11,Cc1c(-c2cccnc2)c2ccccc2n1CCCCC(=O)O,2.8%
12,CCCCCC1CCC(=O)O1 (stereo not given),3.11%
13,CCCCOc1ccc(N)cc1,8.34%
14,COc1ccnc2c1CCCCC2S(=O)c1nc2ccccc2[nH]1 (stereo not given),-1.83%
15,O=C(OCCCCCOC(=O)c1ccccc1)c1ccccc1,1.8%
16,Cc1ccccc1CCO,0.033%
17,Nc1ccc(-c2ccc(F)cc2)cc1,2.46%
18,COc1ccc(C(=O)Nc2ccccc2)cc1[N+](=O)[O-],-6.59% [at 81.1 µM]
19,Cc1ccc(S(=O)(=O)NC(=O)NC2CCCC2)cc1,3.63%
20,CC[C@H](NC(C)C)[C@H](O)c1ccc(O)c2[nH]c(=O)ccc12,3.65%
